PubChem BioAssay AID602393 (Broad Institute, 2012)
Screen size: about 350,000 compounds; about 7,000 (2%) were called active. This is one part of a sample in which actives are shown more often than they occur. Values without a mark were called inactive. Cut-off read from the data, not from the text of the source: active = activation above about 40%; inconclusive = no clear call, values can overlap the other calls; inactive = below that.

Test: Bmi1 luciferase reporter increase in mESCs, primary screen, esBAF inhibitor project, mouse ES cells, Bmi1 luciferase knock-in, single point (AID 602393);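 note: 0% = median of the plate's neutral control wells and 100% = double that signal; a rise in the Bmi1 reporter signal indicates esBAF inhibition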
Details: 24 h, at 12.5 µM, hits give high values, 100% = twice the neutral-well signal

Row | Structure (SMILES) | reporter increase
1 | CN1C[C@H]2[C@@H](c3ccccc31)[C@@H](CO)N2C(=O)Nc1ccccc1 | 3.76%
2 | COc1ccc(C(=O)COC(=O)CN2C(=O)C3CC=CCC3C2=O)c(OC)c1 (stereo not drawn) | -4.47%
3 | COc1ccc(N2C(=O)CN=C2Nc2cccc(C)c2C)cc1OC | -1.36%
4 | Cc1ccnc(NC(=O)c2ccoc2C)c1 | 25.4%
5 | C[C@@H]1CN([C@H](C)CO)S(=O)(=O)c2ccc(C#CC3CCCC3)cc2O[C@@H]1CN(C)Cc1ccccc1C(=O)O | -3.9%
6 | Cc1ccc(-c2noc(CC(c3ccccc3)c3ccccc3)n2)cc1 | 0.61%
7 | COc1cc(NC(=O)CCNC(=O)Cn2ccc3ccccc3c2=O)cc(OC)c1OC | 52.2% (active)
8 | COc1ccc([C@H]2CC(=O)C=C(c3ccc(C)cc3)C2)cc1 | 8.3%
9 | COc1ccc(-c2csc(Nc3cccc(C)n3)n2)cc1OC | 86.6% (active)
10 | CO[C@@H]1CN(C)C(=O)c2cc(NC(=O)c3ccc4c(c3)OCO4)ccc2OC[C@H](C)N(CCC(F)(F)F)C[C@H]1C | 1.54%
11 | Cc1ccc(S(=O)(=O)N2CCN(C(=O)COC(=O)c3c(C)noc3C)CC2)c(C)c1 | 0.794%
12 | COCOc1cc(O)c(C(=O)/C=C/c2ccc(OCOC)c(OCOC)c2)c(OCOC)c1 | 15.9%
13 | CCOC(=O)c1ccc(-c2ccc(C(=O)Nc3cccnc3)o2)cc1 | 58.2% (active)
14 | O=[N+]([O-])c1cc2ccccc2nc1-c1ccccc1 | -3.44%
15 | COCC(=O)Nc1ccc2c(c1)OC[C@H](C)N(Cc1ccccc1OC)C[C@@H](C)[C@@H](OC)CN(C)C2=O | 0.256%
16 | CO[C@@H]1CN(C)C(=O)c2cc(NC(=O)Nc3cccc(Cl)c3)ccc2OC[C@@H](C)N(C)C[C@@H]1C | -1.87%
17 | COc1ccc(C(=O)NC2=NCCS2)c(OC)c1 | -5.27%
18 | CO[C@H]1CN(C)C(=O)c2ccc(NC(=O)c3cc(C)on3)cc2OC[C@H](C)N(C)C[C@H]1C | -3.45%
19 | Cc1ccc(S(=O)(=O)Nc2ccc3c(c2)C(=O)N([C@@H](C)CO)C[C@H](C)[C@@H](CN(C)C(=O)Cc2ccccc2)OCCCC[C@H](C)O3)cc1 | 0.836%
20 | COc1ccc(C2=NN(C(C)=O)C(c3ccccc3)C2)cc1 (stereo not drawn) | 53.9% (active)
21 | COc1cccc(C(=O)NCCSc2ccc(Br)cc2)c1 | -4.36%
22 | CCc1sc(C(=O)N2CCN(CC(=O)Nc3cccc(F)c3)CC2)cc1C | 79.7% (active)
23 | CCC(=O)N1C[C@H](C)[C@H](OC)CN(C)C(=O)c2ccc(NC(=O)Nc3ccc(Cl)cc3)cc2OC[C@H]1C | 4.13%
24 | COc1ccc(S(=O)(=O)N(C)C)cc1NC(=O)CSc1ncccn1 | -0.957%

Row | Structure (SMILES) | reporter increase
25 | Cc1csc(NC(=O)C2CCN(S(=O)(=O)c3ccccc3)CC2)n1 | -5.46%
26 | O=C(COC(=O)c1ccc(O)cc1O)NC(=O)c1ccccc1 | -3.35%
27 | O=C(C[C@H]1C=C[C@H](NS(=O)(=O)c2ccc(F)cc2)[C@H](CO)O1)NCc1ccncn1 | 0.952%
28 | CO[C@@H]1CC[C@H]2CCN(C)C(=O)C[C@@H](c3ccccc3)CN(C)C(=O)c3cc(C#N)ccc3OC[C@@H]1O2 | 3.4%
29 | Cc1noc(C)c1-c1ccc(C(=O)NCc2ccncc2)c2occc12 | 8.81%
30 | O=C(C[C@@H]1CC[C@@H]2[C@H](COC[C@H](O)CN2C(=O)Cc2ccccc2)O1)NC1CCC1 | -8.39%
31 | C[C@H](CO)N1C[C@H](C)[C@@H](CN(C)Cc2ccccn2)Oc2ncc(C3=CCCC3)cc2C1=O | -4.21%
32 | Cc1ccc(NC(=O)c2ccn(C(=O)Nc3ccccc3)n2)c(C)c1 | 33.7%
33 | CC(C)Nc1nnc(SCC(=O)/C=C2\N(C)c3ccccc3C2(C)C)s1 | -0.0975%
34 | CN1CCN(CCNC(=O)Nc2ccccc2[N+](=O)[O-])CC1 | -5.22%
35 | CO[C@@H]1CN(C)C(=O)c2cc(NC(=O)C3CC3)ccc2OC[C@H](C)N(Cc2ccc(F)cc2)C[C@@H]1C | -2.84%
36 | C[C@@H]1CCCCO[C@H](CN(C)S(C)(=O)=O)[C@@H](C)CN([C@@H](C)CO)C(=O)c2cc(NC(=O)CCC(F)(F)F)ccc2O1 | -0.325%
37 | Cc1nn(-c2ccc([N+](=O)[O-])cc2)c(N)c1-c1ccccc1 | 49.1% (active)
38 | COc1cc(-n2c(C)nc3cc(C(=O)NCc4ccco4)ccc32)cc(OC)c1OC | -1.78%
39 | O=C(c1cccnc1)N1C[C@@H]2[C@H](c3ccccc31)[C@@H](CO)N2C(=O)Nc1ccc(F)cc1 | 1.17%
40 | O=C(C[C@H]1C[C@@H]2c3cc(NC(=O)CC4CC4)ccc3O[C@@H]2[C@H](CO)O1)NCc1ccccn1 | 0.771%
41 | Cc1ccc(C)c(OCc2cc(C(=O)N3CCN(c4cnccn4)CC3)no2)c1 | 3.21%
42 | CCc1ccccc1NC(=O)c1cc(-c2ccc3c(c2)OCO3)on1 | 43.8% (active)
43 | C[C@@H]1CN([C@@H](C)CO)C(=O)Cc2cc(NC(=O)Nc3cccc4ccccc34)ccc2O[C@H]1CN(C)S(=O)(=O)c1ccc(Cl)cc1 | -0.13%
44 | COc1ccccc1-c1ccc2c(c1)O[C@H](CN(C)C(=O)c1cccnc1)[C@@H](C)CN([C@H](C)CO)S2(=O)=O | 0.986%
45 | CCOC(=O)c1c(C)nc2c(c1C)c(=O)oc1ccccc12 | 43.1% (active)
46 | Cc1ccc(-c2cc(=O)c3ccc(F)cc3[nH]2)cc1 | 47.2% (active)
47 | COCC#Cc1cnc2c(c1)C(=O)N([C@H](C)CO)C[C@H](C)[C@H](CN(C)C(=O)Nc1cc(F)ccc1F)O2 | -0.321%
48 | Cc1nc(-c2ccccc2)sc1-c1nnc(C2CC2)o1 | 76.8% (active)
